# GBA activity: alters purified human glucocerebrosidase activity. AID 360. purified enzyme, resorufin glucoside fluorescence (screen aimed at inhibitors), 20 min. Potency, µM. P04062. 48,000 tested, 1.1% active; in the data active = potency below about 15 µM; inconclusive = mostly about 16 µM to 33 µM;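 also: the screen sought inhibitors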
# Target sequence (P04062 whole entry, looked up): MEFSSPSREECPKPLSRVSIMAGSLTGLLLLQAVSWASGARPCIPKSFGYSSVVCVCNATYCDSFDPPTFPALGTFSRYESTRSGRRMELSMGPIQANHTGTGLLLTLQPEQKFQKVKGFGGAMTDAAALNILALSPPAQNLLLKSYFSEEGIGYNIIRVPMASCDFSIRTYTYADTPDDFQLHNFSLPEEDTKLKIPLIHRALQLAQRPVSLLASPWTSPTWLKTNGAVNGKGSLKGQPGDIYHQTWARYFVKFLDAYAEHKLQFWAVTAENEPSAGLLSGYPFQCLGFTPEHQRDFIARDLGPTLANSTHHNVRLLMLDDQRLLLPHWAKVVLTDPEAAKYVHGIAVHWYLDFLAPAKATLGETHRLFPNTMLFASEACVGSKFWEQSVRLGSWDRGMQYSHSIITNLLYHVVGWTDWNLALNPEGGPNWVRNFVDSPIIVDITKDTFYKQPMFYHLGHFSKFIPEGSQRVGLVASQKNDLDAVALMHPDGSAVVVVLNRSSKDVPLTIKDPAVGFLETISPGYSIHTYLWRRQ
#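 Wild-type enzyme at 0.2 nM final in 50mM citric acid/KH2PO4, 10mM sodium taurocholate, 0.01% tween-20, pH 5.9, with resorufin beta-D-glucopyranoside at 30 uM final. Compounds titrated, 20 min at RT, red fluorescence read; AC50 from titration.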
# Luciferase inh: blocks Photinus pyralis firefly luciferase activity | P08659 | purified firefly luciferase, luminescence, 8 min | Potency, µM (highest dose often 57.1 µM), for the others: at the highest dose activity change, negative = inhibition, actives largely listed as inhibitors | 72,000 tested, 2.2% active; active = well fitted inhibition curve with a large enough effect; inconclusive = small, poorly fitted or top-dose-only effect; also: % is scaled to controls: 0 for no effect and ±100 for the full control effect; nearly all actives have a fitted effect of over 40% in size
#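 Firefly luciferase (PKLight detection mix) with 10 uM ATP in pH 7.2 imidazole buffer (KCl, MgCl2, Tween 20, BSA). Compounds tested across a concentration series (qHTS). Luminescence read after 8 min at ambient temperature.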
# Bst PK mod: alters activity of Bacillus stearothermophilus pyruvate kinase; purified pyruvate kinase, luminescence ATP production; ribose 5-phosphate activator present at AC10; Potency, µM; 51,000 tested, 1.2% active; AID 361; in the data active = potency below about 11 µM; inconclusive = mostly about 12 µM to 25 µM;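 the screen sought inhibitors and activators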;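 also: scaled between full activation by ribose 5 phosphate and full inhibition by luteolin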
# Numbers without * were called inactive; i = inactive; u = inconclusive; x = no result given; [ ] = dose if it differs, or a comment. In the library only some 3.2% were active in any assay of this set; here they are far more common. Potency is read from the fitted curve at half-maximal effect.
SMILES,GBA activity,Luciferase inh,Bst PK mod
COc1ccc(-c2nc3cnc(N4CCNCC4)nc3n(C)c2=O)cc1,x,-11%[11.4 µM],x
CC(C)C(=O)Nc1ccc(-c2nc3cccnc3o2)cc1,x,5µM*,x
CCCCOC(=O)NS(=O)(=O)c1sc(CC(C)C)cc1-c1ccc(Cn2c(CC)nc3c(C)cc(C)nc32)cc1,x,0%,x
O=C(NC1CC1)c1ccc(-c2nc3ccccc3s2)s1,>77,1.6µM*,0.8*
Cc1ccc(-c2noc(CCC(=O)NCCN3CCOCC3)n2)cc1,u,-1%,>57
COc1ccccc1CN1CCC2(CC1)CCN(C(=O)c1c(C)noc1C)CC2,x,2%[11.4 µM],x
COc1ccc(N(CC(O)CN2CCCCC2)S(=O)(=O)c2ccc(C)cc2)cc1 (stereo not drawn),x,3%,>57
COc1ccc(COC(=O)N/N=C2/C[C@@H](O)[C@@H](O)[C@@H]3[C@@H]4C(=O)N(C[C@@H]5CCCO5)C(=O)[C@H]4CC[C@@H]23)cc1,x,2%[11.4 µM],x
CC(Oc1ccc(Cl)cc1Cl)c1nc(-c2ccccn2)no1 (stereo not drawn),x,-7%,x
COc1ccc(S(=O)(=O)N(C)c2ccc(OCC(=O)Nc3cc(C)on3)cc2)cc1,x,-1%,>57
O=C(c1ccccc1)c1ccc(N2CCCC2)cc1,x,13µM*,x
CC(C)c1ccc(OCc2nc(-c3ccccn3)no2)c(Br)c1,>77,16µM*,x
CC(C)Oc1ccc2c(=O)c(-c3ccccc3)coc2c1,x,5µM*,i
O=C(O)c1cc(-c2cccs2)nc2cc3c(cc12)OCCO3,x,16µM*,x
CCOc1ccc(-c2nnc(N)s2)cc1,x,16µM*,x
COc1ccc(CC(=O)Nc2cc(C)on2)cc1,>77,-3%,>57
CN(C)c1ccc(C(=O)Nc2nc3c(s2)CCCC3)cc1,x,5µM*,x
O=c1c2ccccc2nc2sc3ccccc3n12,>77,-14%,6.8*
CC(=O)c1ccc(N2CCN(C(=O)c3cc(-c4ccc5c(c4)OCO5)nc4ccccc34)CC2)cc1,>77,7.9µM*,x
COc1ccc(OC)c2[nH]c(=O)c(CCNC(=O)C(C)C)cc12,x,0%,x
CCN1CCN(c2ncc(C(=O)Nc3cc(Cl)c(OC)cc3OC)c3ccccc23)CC1,i,4%,>57
O=C(Nc1ccc2c(c1)OCCO2)c1ccc(Br)o1,x,5µM*,u
CC=C(/C(=C/C)c1ccc(O)cc1)c1ccc(O)cc1,x,5%[25.5 µM],x
COc1ccc(N(CC(O)Cn2nnc3ccccc32)S(=O)(=O)c2ccc(C)cc2)cc1 (stereo not drawn),>77,2%,5.7*
CC1CC1C(=O)OCc1cc(=O)n2cc(Br)ccc2n1 (stereo not drawn),>77,-27%,i
SMILES,GBA activity,Luciferase inh,Bst PK mod
O=C(CSc1ccc(Cl)cc1)N1CCOCC1,>77,-1%,>57
O=C(NCCCn1ccnc1)c1cn(-c2ccccc2)nc1-c1ccc(F)cc1,u,13µM*,i
Cc1cc(NC(=O)c2ccc3c(c2)OCO3)no1,u,7.9µM*,x
C/C(CCN1CCCCc2nc(C)c(C)cc21)=N\O[C@@H](C)c1cc(-c2c(C)cc(C)cc2C)no1,x,1%[11.4 µM],x
COCCCNc1ncnc2nc[nH]c12,x,6.3µM*,x
COCCn1c(C)cc(C(=O)CSc2n[nH]c(N)n2)c1C,>77,-4%,>57
c1ccc(-c2noc(C3CCCCC3)n2)nc1,>77,u,x
COc1ccc(OC)c2[nH]c(=O)c(CCNS(=O)(=O)c3ccc(C)cc3)cc12,>77,4%,2.3*
CN=Cc1sc2ccccc2c1O,>77,-17%,x
Cc1ccc(OCc2nc(-c3ccccn3)no2)c(Br)c1,x,5µM*,x
CN1CCN(S(=O)(=O)c2ccc(N3CCN(S(=O)(=O)/C=C/c4ccccc4)CC3)nc2)CC1,13*,-3%,>57
Cc1ccc(C)c(SCC(=O)Nc2nnc(-c3ccccc3)o2)c1,>77,-3%,3.1*
CCOc1ccc2nc(NCCNC(=O)C(C)C)c(C)cc2c1,u,-2%,x
Cn1c(Sc2ccc(-c3cccnc3)n2C)ccc1-c1cccnc1,x,4%[11.4 µM],x
O=C(Nc1ccc(Cl)cc1)N(Cc1cccs1)Cc1cccs1,x,1%,x
COCCn1c(=O)c(CCc2ccccc2)nc2cnc(Oc3ccc(OC)cc3)nc21,x,1%[11.4 µM],x
O=c1c(CCc2ccccc2)nc2cncnc2n1Cc1ccccc1Cl,x,0%[11.4 µM],x
COc1ccc(C(=O)Nc2ccc(C)cn2)c(OC)c1,>77,0.25µM*,0.33*
Cc1cn([C@H]2C=C[C@H](CO)O2)c(=O)[nH]c1=O,x,3%,x
CCOc1ccc(-c2nn3c(-c4ccccc4)nnc3s2)cc1,>77,-1%,5.1*
CCN(CC)C(=O)Cn1cnc2ccccc2c1=O,>77,0%,>57
O=C(c1ccncc1)N1CCC2(CC1)CCN(c1ccncc1)CC2,x,1%[11.4 µM],x
CCOC(=O)c1cnc(SCc2nc(N)nc(Nc3ccccc3)n2)nc1N,>77,-14%,>57
CCCC(=O)Nc1cccc(-c2nc3ccccc3o2)c1,>77,-4%,>57
CCOC(=O)c1ccc(NC(=O)c2ccc(CN3CCOCC3)cc2)cc1,x,-6%,>57
SMILES,GBA activity,Luciferase inh,Bst PK mod
COc1ccc2c(c1)c1c(C)c3cnccc3c(C)c1n2CCCN,x,-1%[11.4 µM],x
CN(C)c1ncc2nc(-c3cccc(C#N)c3)c(=O)n(CCC#N)c2n1,x,2%[11.4 µM],x
Cc1ccccc1-c1cc(N(C)C)ncn1,x,-15%[2.29 µM],x
COc1ccc(NC(=O)N2CCCC3(CCN(C(=O)c4ccco4)CC3)C2)cc1,x,2%[11.4 µM],x
CCCOC(=O)c1ccc(Nc2cc(C)nc3ncnn23)cc1,>77,1%,11*
Cc1nn(Cc2ccc(C(=O)Nc3nccs3)cc2)c(C)c1Cl,14*,-1%,3.1*
CC(N)=O,x,-3%,x
CCCN1Cc2cccc(C(=O)Nc3ccc4c(c3)OCO4)c2C1=O,>77,-2%,x
c1ccc(C(c2ccccc2)N2CCC3(CCNCC3)CC2)cc1,x,1%[11.4 µM],x
O=CN[C@@H](Cc1cnc[nH]1)C(=O)O,x,0%[11.4 µM],x
COc1ccc2nc(SCc3nc(N)nc(Nc4ccccc4)n3)[nH]c2c1,x,13µM*,x
CC(C)Oc1ccc(C2CNC(=O)C2)cc1 (stereo not drawn),x,1%,x
Cc1c(Cl)c(S(N)(=O)=O)cc2c1=NC=NS=2(=O)O,x,-1%[11.4 µM],x
Cc1cc(C(=O)NNCc2ccccc2)no1,x,2%[25.5 µM],x
C#CCN1C(C)=C(C(=O)OC)[C@@H](c2cccc([N+](=O)[O-])c2)C(C(=O)OCC)=C1C,x,-4%,x
O=C(N[C@@H](Cc1ccccc1)C(=O)O)c1cccnc1,x,2%,x
COCCn1c(=O)cnc2cnc(N(C)C)nc21,x,2%[11.4 µM],x
CCC(=O)Nc1ccc2oc(-c3cccc(C)c3)nc2c1,x,2.5µM*,2.1*
COC(=O)Cn1c(=N)n(CCN2CCCCC2)c2ccccc21,>77,-1%,>57
c1ccc(-c2ccc(OCCOCCn3cncn3)cc2)cc1,>77,13µM*,x
C/C(CCC(=O)OC[C@@H]1O[C@H](C#Cc2ccccc2)C=C[C@@H]1Oc1ccc(C)cc1)=N/O[C@@H](C)c1cn([C@H](CO)Cc2ccccc2)nn1,x,1%[11.4 µM],x
COc1ccccc1-c1cc(N(C)Cc2ccco2)ncn1,x,1%[2.29 µM],x
CCN1CCN(c2ccc(NC(=O)c3cccc4ncccc34)cc2)CC1,8.7*,-1%,>57
O=C(CCCCCNc1nc(=S)[nH]c2ccccc12)N1CCN(c2ccccn2)CC1,5.7*,-3%,x
CN(C)S(=O)(=O)c1ccc2c(c1)/C(=C/c1cc3c([nH]1)CCCC3)C(=O)N2,x,25µM*,x
C=CCn1c(NCc2ccc3c(c2)OCO3)nc2ccccc21,>77,-19%,x
